# Results reported in PubChem BioAssay AID743419 (Vanderbilt Specialized Chemistry Center, 2014).
# Target: Metabotropic glutamate receptor 5 (Homo sapiens) (UniProt P41594)
# Assay: mGlu5 glutamate response modulation at 10 µM, profiling panel, selectivity assay for mGlu8/mGlu7 PAM project, cell-based, calcium fluorescence, glutamate curve fold shift (AID 743419)
# Conditions: mGlu5 cells, Fluo-4 calcium, glutamate CRC shift, glutamate EC50 fold shift, stronger effect = higher value
# Sequence of Metabotropic glutamate receptor 5 (Homo sapiens) (P41594 whole entry, looked up): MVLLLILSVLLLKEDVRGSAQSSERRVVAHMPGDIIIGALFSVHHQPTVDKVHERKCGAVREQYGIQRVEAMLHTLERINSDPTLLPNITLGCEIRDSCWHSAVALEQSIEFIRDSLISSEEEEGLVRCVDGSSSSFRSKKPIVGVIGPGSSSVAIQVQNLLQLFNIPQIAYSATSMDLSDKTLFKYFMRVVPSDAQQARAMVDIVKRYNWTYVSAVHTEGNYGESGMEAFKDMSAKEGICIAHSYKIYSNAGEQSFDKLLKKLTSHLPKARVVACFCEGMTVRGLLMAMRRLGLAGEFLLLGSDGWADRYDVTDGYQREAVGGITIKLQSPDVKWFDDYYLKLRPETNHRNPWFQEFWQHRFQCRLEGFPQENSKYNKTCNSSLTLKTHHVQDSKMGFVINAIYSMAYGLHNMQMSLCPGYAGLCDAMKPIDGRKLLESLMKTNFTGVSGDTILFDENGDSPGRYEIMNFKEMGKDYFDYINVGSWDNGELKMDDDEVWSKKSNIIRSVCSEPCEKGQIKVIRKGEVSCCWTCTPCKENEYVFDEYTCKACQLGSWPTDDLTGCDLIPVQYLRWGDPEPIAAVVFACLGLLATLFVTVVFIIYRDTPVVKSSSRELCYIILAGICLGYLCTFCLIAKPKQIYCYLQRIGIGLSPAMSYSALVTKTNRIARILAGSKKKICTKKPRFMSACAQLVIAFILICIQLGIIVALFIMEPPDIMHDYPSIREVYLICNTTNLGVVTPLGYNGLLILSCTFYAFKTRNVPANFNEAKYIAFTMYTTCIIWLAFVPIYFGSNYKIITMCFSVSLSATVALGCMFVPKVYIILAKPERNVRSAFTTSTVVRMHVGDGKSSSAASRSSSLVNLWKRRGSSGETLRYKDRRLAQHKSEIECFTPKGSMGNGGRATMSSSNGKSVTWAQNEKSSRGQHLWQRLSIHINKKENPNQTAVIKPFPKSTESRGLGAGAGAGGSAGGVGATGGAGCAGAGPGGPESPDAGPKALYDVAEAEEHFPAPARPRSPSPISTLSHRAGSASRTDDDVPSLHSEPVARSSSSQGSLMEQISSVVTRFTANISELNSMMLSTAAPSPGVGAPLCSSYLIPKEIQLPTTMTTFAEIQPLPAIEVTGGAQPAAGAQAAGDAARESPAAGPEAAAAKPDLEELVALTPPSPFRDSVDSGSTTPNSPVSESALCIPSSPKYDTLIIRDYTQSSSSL
smiles,measurement,value
COC(=O)c1ccc(-n2c(C)cc(C(=O)CSc3ccc(NC(C)=O)cc3)c2C)cc1,fold shift,1.45
